Growth data for 8 compounds are collected here from PubChem BioAssay (NCI).

Structures are written as SMILES. The panel holds about 83,000 compounds, 20% with a hit somewhere; the sample as a whole holds those more often.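 Results are percent growth after 48 hours of single-concentration exposure. 100 means growth as in untreated cells, lower positive values show inhibition; negative values down to -100 show cell death.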 Values without a mark were called inactive. Activity calls are given as the source filed them. The calls were made as follows: active = growth percent below 10; inactive = the rest.

Common to all, as to assay: NCI-60 one-dose screen, 48 h (100 = growth as untreated, 0 = no growth, -100 = all killed)
Holding throughout (conditions): 10 µM unless noted

For assay [1], the system named is NCI-H23 lung.
Assay [2] deals with NCI-H226 lung.
In assay [3] the test system is NCI-H322M lung.
Assay [4] has as its system HOP-62 NSCLC.
In assay [5] the test system is NCI-H460 lung.
In assay [6] the test system is HOP-92 NSCLC.
The test system of assay [7] is NCI-H522 lung.
The test system of assay [8] is A549/ATCC NSCLC.
Assay [9] deals with 786-0 renal.
The test system of assay [10] is COLO 205 colon.
In assay [11] the test system is DU-145 prostate.
The subject of assay [12] is K-562 leukemia.
Assay [13] has as its system MALME-3M melanoma.
Assay [14] has as its system MDA-MB-231 breast.
Assay [15] concerns RXF 393 renal.
In assay [16] the test system is SF-268 CNS.
The test system of assay [17] is SF-295 CNS.
Assay [18] relates to SF-539 CNS.
Assay [19] deals with UACC-257 melanoma.
Assay [20] relates to M14 melanoma.

For the compound `c1ccc(-c2cn3ccnc3c(-c3ccc4c(c3)ncn4C3CCCCC3)n2)cc1`, the growth in assay [1] is 103%; in [2] it was 106%; in assay [3] it was 97.1%; in assay [4] it was 87.1%; in assay [5], 104%; in assay [6] it was 89.1%. The growth was 83.9% in [7]; 91% in assay [8]; 91.8% in assay [9]; 99.7% in [10]; 97.4% in assay [11]; 68.9% in [12]. Moreover, the growth in [13] is 120%; in assay [14] it was 93.4%; in [15], 76.7%; in [16] it was 98.7%; in assay [17], 101%; in [18], 97.8%. In addition, the growth in [19] was 110%; in assay [20] it was 98.4%.
For `O=C1CCc2ccccc2N1`, the growth in assay [1] was 99.4%; in assay [2], 104%; in assay [3], 87.9%; in [4] it was 102%; in assay [5], 110%; in assay [6] it was 101%. Moreover, the growth in assay [7] is 101%; in [8] it was 101%; in assay [9], 101%; in assay [10], 97.1%; in assay [11] it was 103%; in assay [12] it was 90.2%. For the same compound, the growth in assay [13] was 88.5%; in assay [14], 110%; in assay [15], 111%; in [16], 97.4%; in assay [17] it was 107%; in [18], 105%. Further, the growth in assay [19] was 106%; in assay [20] it was 99.2%.
Turning to `CCc1c(C(=O)N[C@@H](C(=O)OCc2ccccc2)C(C)O)[nH]c2ccc(Cl)cc12` (stereo not given in full), the growth in assay [1] is 80.1%; in assay [2] it was 21.7%; in assay [3], 75%; in assay [4], 65.8%; in assay [5] it was 13.8%; in assay [6] it was 74.5%. The growth in [7] was 77.1%; in assay [8], 69.6%; in [9], 11.1%; in assay [10], 48.7%; in assay [11], 86.5%; in assay [12], 104%. Moreover, the growth in assay [13] is 69.7%; in [14] it was 61.3%; in assay [15], 83.8%; in assay [16] it was 84.3%; in assay [17], 52.1%; in [18], 71.4%. The figures for the growth in assay [19] and in assay [20] were 109% and 88.3%, respectively.
As to `CCOC(=O)c1c(C)nc2c(c1N)/C(=C/c1ccccn1)C(=O)N2Cc1ccccc1`, the growth in assay [1] was 23.6%; in assay [2], 44.4%; in assay [3], 62.7%; in [4], -8.66% (active); in [5], 4.8% (active); in [6] it was 30.5%. The growth is 0.177% (active) in assay [7]; 44.6% in [8]; -64.8% (active) in assay [9]; -42.7% (active) in assay [10]; 12.6% in assay [11]; -16% (active) in assay [12]. For the same compound, the growth was 31.4% in [13]; 14.1% in assay [14]; -76.4% (active) in assay [15]; 16.7% in [16]; 65.6% in assay [17]; 11.1% in [18]. For the same compound, the growth in [19] is 35.1%; in [20], 0.865% (active).
Take `COc1cc2nc3c(=O)n(-c4ccc(C#N)cc4)cnn3c(=O)c2cc1OC`: the growth in assay [1] was 98.3%; in assay [2] it was 95.1%; in assay [3] it was 93.3%; in assay [4], 102%; in assay [5], 104%; in [6] it was 103%. Further, the growth in assay [7] is 82.1%; in assay [8], 106%; in assay [9] it was 103%; in [10] it was 94.3%; in assay [11] it was 103%; in assay [12], 106%. Besides, the growth is 87.5% in [13]; 103% in [14]; 100% in assay [15]; 88.5% in assay [16]; 99.8% in [17]; 94.9% in assay [18]. The growth in assay [19] was 110%; in assay [20], 94.1%.
Turning to `Cc1cccc(NC(=O)c2sc3nc4c(cc3c2N)CN(Cc2ccccc2)CC4)c1C`, the growth in assay [1] was 51.3%; in assay [2], 60%; in assay [3] it was 40.4%; in [4], 32.3%; in [5], 12.5%; in assay [6], 35.2%. The growth in assay [7] was 11.3%; in assay [8], 31.1%; in assay [9], 31.9%; in assay [10], -0.373% (active); in assay [11], 0.783% (active); in [12] it was 13.1%. Besides, the growth in [13] was 53.5%; in [14], 45.2%; in assay [15], 16.9%; in assay [16], 41.4%; in assay [17], 27.6%; in assay [18], 19.8%. Also, the growth in [19] was 87.9%; in assay [20] it was 4.27% (active).
Turning to `C[C@H]1[C@H](C)CC[C@]2(C(=O)OCCCC[P+](c3ccccc3)(c3ccccc3)c3ccccc3)CC[C@]3(C)C(=CC[C@@H]4[C@@]5(C)CC[C@H](OC(=O)C(Cl)Cl)C(C)(C)[C@@H]5CC[C@]43C)[C@H]12`, the growth in [1] is -48.3% (active); in assay [2], -78.8% (active); in [3] it was -10.6% (active); in assay [4], -65% (active); in assay [5] it was -83.8% (active); in [6], -70.1% (active). The growth in assay [7] was -55% (active); in assay [8], -41.9% (active); in assay [9] it was -83.5% (active); in assay [10], -84.9% (active); in assay [11], -35.2% (active); in assay [12], -57.4% (active). Besides, the growth in assay [13] was -85.2% (active); in [14], -68.8% (active); in assay [15] it was -91.4% (active); in [16], -31.8% (active); in assay [17], -77.9% (active); in assay [18], -78.8% (active). Moreover, the results for the growth in [19] and in assay [20] were -78.9% (active) and -82.7% (active), respectively.
As to `O=C(/C(=C/c1ccc([N+](=O)[O-])cc1)SCc1ccc(F)cc1)c1ccc(Cl)cc1`, the growth in assay [1] was 58.9%; in assay [2] it was 64.6%; in assay [3] it was 98.1%; in assay [4], 76.8%; in assay [5], 82.4%; in assay [6], 69.6%. Also, the growth was -41.4% (active) in assay [7]; 86.8% in [8]; 82.5% in [9]; 64% in assay [10]; 87.5% in [11]; 0.694% (active) in [12]. Further, the growth is 91.9% in assay [13]; 58.7% in [14]; 93.4% in assay [15]; 75.6% in [16]; 81.6% in assay [17]; 94.6% in [18]. Besides, the growth in assay [19] is 87.4%; in assay [20], 44.7%.
